The test system of assay [1] is XIP peptide (Xip251-270) binding. The experiment in a line: XIP fragment 251-270 binding compounds – biochemical, small-molecule microarray, fluorescence 635/667 nm, 0.1 µg/mL protein, primary screen (AID 1182). The settings on record: fluorescent protein binding, 635 nm, higher = more signal, called active from +8 up or from −8 down.
For assay [2], the system named is XIP peptide (Xip251-270). In words: compounds binding XIP fragment 251-270 – biochemical, small-molecule microarray, fluorescence 635/667 nm, 0.5 µg/mL protein, primary screen (AID 1183). As to conditions: fluorescence 635 nm, higher = more signal.
The nature of assay [3]: blood-stage malaria parasite viability loss – strain 3D7, DAPI fluorescence, 100 nL, primary screen (AID 1184).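 Note: parasites grown inside human red blood cells in medium with human serum.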 As to conditions: P. falciparum 3D7 growth, 3 d, higher = more signal.
The target in assay [4] is Homeobox protein Hox-A13 (Mus musculus) (UniProt Q62424). In words: disruptors of Hoxa13 oligonucleotide interaction – biochemical, fluorescence polarization, labeled oligonucleotide, primary screen (AID 1185). The settings on record: Hoxa13:DNA binding, 15 min, higher = more signal, called active from +8 up or from −8 down. On the technique in general: Fluorescence polarisation rises when a labelled molecule tumbles more slowly, as on binding a larger partner.
Chain of Homeobox protein Hox-A13 (Mus musculus) (Q62424 whole entry, looked up): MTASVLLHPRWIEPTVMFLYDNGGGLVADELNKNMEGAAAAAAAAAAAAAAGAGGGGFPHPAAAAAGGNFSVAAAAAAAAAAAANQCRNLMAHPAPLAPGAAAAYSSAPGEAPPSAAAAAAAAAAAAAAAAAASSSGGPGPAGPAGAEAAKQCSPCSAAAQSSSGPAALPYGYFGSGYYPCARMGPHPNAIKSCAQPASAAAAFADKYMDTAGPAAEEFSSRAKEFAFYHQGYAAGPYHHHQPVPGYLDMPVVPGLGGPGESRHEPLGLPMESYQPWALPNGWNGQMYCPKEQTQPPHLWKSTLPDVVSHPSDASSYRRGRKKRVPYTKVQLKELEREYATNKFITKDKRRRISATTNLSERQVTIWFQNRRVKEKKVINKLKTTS

Assay [5] is described as follows: blockers of DNA damage checkpoint Chk1 activation – imaging, HeLa, hydroxyurea, phospho-Chk1 antibody, percent positive cells, primary screen (AID 1186). As to conditions: hydroxyurea-induced phospho-Chk1 immunofluorescence imaging, higher = more signal.
Assay [6] can be described thus: blockers of DNA damage checkpoint Chk1 activation – imaging, HeLa, hydroxyurea, phospho-Chk1 nuclear intensity, primary screen (AID 1187). The settings on record: hydroxyurea-induced phospho-Chk1 immunofluorescence imaging, higher = more signal.

SMILES strings stand for the structures. Calls of active or inactive are those of the source. Unless noted, the rule behind the calls is not given here.

Regarding `COc1ccc([Si](C)(C)[C@H]2[C@H](CC(=O)N3CCC[C@H]3CO)O[C@@]3(C(=O)N(C)c4ccccc43)[C@@H]2C)cc1`, the composite z-score was -0.216 (inactive) in assay [1] and 0.924 in assay [2]. In addition, the z-score was 1.07 in assay [3], -3.41 (inactive) in assay [4], -0.529 (inactive) in assay [5] and -0.766 (inactive) in assay [6].
In the case of `Cc1ccc(S(=O)(=O)N2[C@@H](c3ccccc3)C(C(=O)O)=C[C@H]2C(C)(C)C)cc1`, the composite z-score is 1.11 (inactive) in assay [1] and 0.792 in assay [2]. Further, the z-score in assay [3] is -1.04; in assay [4], -5.12 (inactive); in assay [5], 0.694 (inactive); in assay [6] it was 0.0696 (inactive).
With `CC(C)c1ccc(NN2C(C(O)C3=C[C@H]4C[C@@H](C3)C4(C)C)C=CC3C(=O)N(c4ccccc4)C(=O)C32)cc1` (some centres not stated), the composite z-score in assay [1] was 1.35 (inactive); in assay [2], 0.464. The z-score is -0.0979 in assay [3], -2.33 (inactive) in assay [4], -0.0307 (inactive) in assay [5] and -0.257 (inactive) in assay [6].
With `CC(C)c1ccc(NN2C(C(O)c3ccccc3)C=CC3C(=O)N(c4ccccc4)C(=O)C32)cc1` (configuration not stated), the composite z-score in assay [1] was 0.542 (inactive); in assay [2] it was 0.602. The z-score was -0.164 in assay [3], -1.36 (inactive) in assay [4], -1.43 (inactive) in assay [5] and -1.77 (inactive) in assay [6].
For `COc1ccc([Si](C)(C)[C@@H]2[C@@H](CC(=O)N3Cc4ccccc4C[C@H]3CO)O[C@]3(C(=O)N(Cc4ccc(I)cc4)c4ccccc43)[C@H]2C)cc1`, the composite z-score in assay [1] was 0.153 (inactive); in assay [2] it was 0.477. Further, the z-score in assay [3] is -2.83; in assay [4], -2.35 (inactive); in assay [5], -0.67 (inactive); in assay [6] it was -0.295 (inactive).
`C=C[C@H](C)[C@@H](OC(=O)Nc1ccc(SC)cc1)c1ccc(OCCO)cc1`: the results for the composite z-score in assay [1] and in assay [2] were -0.0975 (inactive) and -0.0208, respectively. The z-score in assay [3] was -0.526; in assay [4] it was -4.53 (inactive); in assay [5] it was -0.328 (inactive); in assay [6], -0.809 (inactive).
`O=C1NC(=O)C2C1C=CC(C(O)C1CCCCC1)N2Nc1ccccn1` (configuration not stated): the composite z-score in assay [1] was -0.275 (inactive); in assay [2] it was 0.27. Further, the z-score in assay [3] was 0.582; in assay [4], -2.17 (inactive); in assay [5], 1.04 (inactive); in assay [6], 1.39 (inactive).
`C=C(C)C1CN([C@H](CO)c2ccccc2)C(=O)/C1=C\c1ccccc1` (some centres not stated): the composite z-score is -0.598 (inactive) in assay [1] and 0.36 in assay [2]. The z-score was -1.9 in assay [3], -1.05 (inactive) in assay [4], -0.484 (inactive) in assay [5] and -0.234 (inactive) in assay [6].
Turning to `C[C@]1(C(=O)O)c2ccccc2C(=O)N(Cc2cc(C(F)(F)F)cc(C(F)(F)F)c2)[C@H]1c1ccc(CO)cc1`, the composite z-score is 0.17 (inactive) in assay [1] and 0.816 in assay [2]. Also, the z-score in assay [3] is 1.06; in assay [4], -2.61 (inactive); in assay [5] it was 0.19 (inactive); in assay [6], 0.362 (inactive).
For the compound `COc1ccc(C#Cc2ccc3c(c2)[C@]2(C(=O)N3)[C@H](c3ccccc3OCCO)N3[C@H](c4ccccc4)[C@H](c4ccccc4)OC(=O)[C@H]3[C@@H]2C(=O)NC[C@H](O)c2ccccc2)cc1`, the composite z-score was 0.134 (inactive) in assay [1] and 0.709 in assay [2]. The z-score was -2.01 in assay [3], -1.77 (inactive) in assay [4], -0.11 (inactive) in assay [5] and 0.108 (inactive) in assay [6].
As for `COC(=O)C1=CC(c2ccc(CO)cc2)=CC(C2CC2)N(Cc2cc3c(cc2Br)OCO3)C=C1C(=O)OC` (configuration not stated), the composite z-score in assay [1] is 1.59 (inactive); in assay [2] it was 0.859. For the same compound, the z-score in assay [3] was -2.29; in assay [4] it was -5.19 (inactive); in assay [5], 0.0404 (inactive); in assay [6] it was -0.0211 (inactive).
Regarding `CCOC(=O)C1=CC[C@@H](c2ccccc2)N(S(=O)(=O)c2ccc(C)cc2)[C@@H]1C#N`, the figures for the composite z-score in assay [1] and in assay [2] were 0.216 (inactive) and 0.423, respectively. Also, the z-score in assay [3] was -0.465; in assay [4] it was -4.26 (inactive); in assay [5], -1.95 (inactive); in assay [6], -2.5 (inactive).
For the compound `COc1ccc([Si](C)(C)[C@H]2[C@H](CC(=O)N(CCO)Cc3ccccc3)O[C@@]3(C(=O)N(Cc4ccc(N5C(=O)c6cccc7cccc5c67)cc4)c4ccccc43)[C@@H]2C)cc1`, the composite z-score is 1.74 (inactive) in assay [1] and 0.587 in assay [2]. The z-score in assay [3] was -2.11; in assay [4] it was -1.38 (inactive); in assay [5], -0.664 (inactive); in assay [6] it was -0.393 (inactive).
As to `COc1ccc([Si](C)(C)[C@H]2[C@H](CCO)O[C@@]3(C(=O)N(Cc4ccccc4)c4ccc(NC(=O)[C@H](C)O)cc43)[C@@H]2C)cc1`, the composite z-score was -0.0359 (inactive) in assay [1] and -0.313 in assay [2]. The z-score is -2.6 in assay [3], -5.67 (inactive) in assay [4], -1.59 (inactive) in assay [5] and -0.751 (inactive) in assay [6].
As for `COCCOC(=O)N1C(=O)[C@@]2(c3cc(C#CC4(O)CCCCCC4)ccc31)[C@H](C(N)=O)[C@H]1C(=O)O[C@H](c3ccccc3)[C@H](c3ccccc3)N1[C@@H]2c1ccc(OCCO)cc1`, the values for the composite z-score in assay [1] and in assay [2] were 1.56 (inactive) and 0.73, respectively. The z-score is -1.62 in assay [3], -0.51 (inactive) in assay [4], -0.0908 (inactive) in assay [5] and -0.524 (inactive) in assay [6].
As to `O=C1N(Cc2ccccc2)c2ccccc2C[C@@]12N=C(c1ccc(OCCCO)cc1)O[C@H]2c1ccccc1`, the composite z-score in assay [1] was 1.85 (inactive); in assay [2], 0.541. Also, the z-score in assay [3] was -2.52; in assay [4], -5.07 (inactive); in assay [5] it was 0.134 (inactive); in assay [6], 0.553 (inactive).
For `C=C[C@@H](CO)NS(=O)(=O)c1ccc(Br)cc1`, the values for the composite z-score in assay [1] and in assay [2] were -0.987 (inactive) and -1.58, respectively. Further, the z-score in assay [3] was -0.345; in assay [4], 0.553 (inactive); in assay [5], -0.734 (inactive); in assay [6], -0.695 (inactive).
